PubChem BioAssay
Numbered stars: 1 amine (or outer) side, 2 acyl side, 3 side chain; on linkers, the order of the positions; unused ones are H or OH. Bridge positions count the residues as written; N and C are the ends. Square brackets hold non-standard residues; d marks the D form. Peptide text beside a SMILES is read from it. I, II: the chains in the order shown. * marks the point of attachment. ξ: configuration not given here. Actinocin(9to1) = Cc1c2oc3c(C)ccc(C(=O)[*:1])c3nc-2c(C(=O)[*:2])c(N)c1=O; ΔAla(E,3-NHCONH2) = NC(=O)N/C=C(/N)C(=O)O; X1 = NC1=NCCC(C(N[*:1])C(=O)[*:2])N1; Heptanoyl(6-Me) = CC(C)CCCCC(=O)*; NMeV = CN[CH](C(=O)O)C(C)C; ξβ3hOrn = NCCCC(N)CC(=O)*; Orn = NCCC[CH](N)C(=O)O; Dab = NCC[CH](N)C(=O)O; Dap = NC[CH](N)C(=O)O; Sar = CNCC(=O)O

Assay: viability loss with induced miR-34 in A549 – imaging, A549 dox-inducible miR-34, nuclei and caspase counts, primary screen (AID 1347080); also: test concentration not given here
Details: A549 miR-34 inducible, Hoechst nuclei count, 48 h; measured here: relative caspase fold change +Dox/-Dox

Compound | fold change
CO/N=C(\C(=O)NC1C(=O)N2C(C(=O)OCOC(=O)C(C)(C)C)=C(/C=C\c3scnc3C)CSC12)c1csc(N)n1 (configuration not stated) | 4.33
CC(C)CC1NC(=O)C(CCCN)NC(=O)C(C(C)C)NC(=O)C2CCCN2C(=O)C(Cc2ccccc2)NC(=O)C(CC(C)C)NC(=O)C(CCCN)NC(=O)C(C(C)C)NC(=O)C2CCCN2C(=O)C(Cc2ccccc2)NC1=O (configuration not stated) (cyclo(FPV[Orn]LFPV[Orn]L); configuration not given here) | 1.03
CC(=O)OC1CCC2C3CCc4cc(O)ccc4C3CCC12C (configuration not stated) | 3.29
O=C1O[C@H](C(O)CO)C(O)=C1O (some centres not stated) | 4.48
CO/N=C(/C(=O)N[C@@H]1C(=O)N2C(C(=O)O)=C(CSc3nc(=O)c(O)nn3C)CS[C@H]12)c1csc(N)n1 | 3.26
NCCCC(N)CC(=O)NCC1NC(=O)C(CO)NC(=O)C(N)CNC(=O)C(C2CCN=C(N)N2)NC(=O)/C(=C\NC(N)=O)NC1=O (stereo not drawn) (H-[Dap]S[Dap](ξβ3hOrn)[ΔAla(E,3-NHCONH2)][X1]; lactam 1-C; configuration not given here) | 1.07
CCCCCCCCCCCCCCCC(=O)O[C@@H]1[C@@H](O)[C@@H](O)C([C@H](NC(=O)[C@@H]2C[C@@H](CCC)CN2C)[C@H](C)Cl)O[C@@H]1SC (some centres not stated) | 4.42
CO/N=C(/C(=O)NC1C(=O)N2C(C(=O)OC(C)OC(C)=O)=C(COC(N)=O)CSC12)c1ccco1 (configuration not stated) | 1.77
O=C(N[C@@H](CO)[C@H](O)c1ccc([N+](=O)[O-])cc1)C(Cl)Cl | 1.84
C[C@]12C=CC(=O)C=C1CCC1C2[C@@H](O)C[C@@]2(C)C1CC[C@]2(O)C(=O)COC(=O)CCC(=O)O (some centres not stated) | 2.28
CC1=C(C(=O)O)N2C(=O)[C@@H](NC(=O)C(N)c3ccc(O)cc3)[C@H]2SC1 (some centres not stated) | 3.02
CCC(=O)OCC(=O)[C@@]1(OC(=O)CC)[C@@H](C)CC2C3CCC4=CC(=O)C=C[C@]4(C)C3(F)[C@@H](O)C[C@@]21C (some centres not stated) | 2.62
C/C=C\C1=C(C(=O)O)N2C(=O)C(NC(=O)C(N)c3ccc(O)cc3)C2SC1 (configuration not stated) | 4.02
C[C@H]1CC2C([C@@H](O)C[C@@]3(C)C2CC[C@]3(O)C(=O)COC(=O)CCC(=O)O)[C@@]2(C)C=CC(=O)C=C12 (some centres not stated) | 2.48
NCC1CCCCC1CC(=O)O (configuration not stated) | 5.86
CC1=C(C(=O)O)N2C(=O)[C@@H](NC(=O)[C@H](N)C3=CCC=CC3)C2SC1 (some centres not stated) | 4.9

Compound | fold change
CC[C@@H]1OC(=O)C[C@@H](O)[C@H](C)[C@@H](O[C@@H]2O[C@H](C)[C@@H](O)[C@H](N(C)C)[C@H]2O)[C@@H](CCN2C[C@H](C)C[C@H](C)C2)C[C@@H](C)C(=O)/C=C/C(C)=C\[C@@H]1CO[C@@H]1O[C@H](C)[C@@H](O)[C@@H](OC)[C@H]1OC | 3.65
CCC(C)C1NC(=O)C(CCN)NC(=O)C(NC(=O)C(CCN)NC(=O)C(NC(=O)C(CCN)NC(=O)CCCCC(C)C)C(C)O)CCNC(=O)C(C(C)O)NC(=O)C(CCN)NC(=O)C(CCN)NC(=O)C(C(C)CC)NC1=O (configuration not stated) ({Heptanoyl(6-Me)}-[Dab]T[Dab][Dab][Dab]II[Dab][Dab]T; lactam 4-C; configuration not given here) | 3.33
COc1cc(NS(C)(=O)=O)ccc1Cc1c2ccccc2nc2ccccc12 | 3.12
CC(CCC(=O)O)[C@H]1CCC2C3C(=O)C[C@@H]4CC(=O)CC[C@]4(C)C3CC(=O)[C@@]21C (some centres not stated) | 1.77
CC1C/C=C/C=C/C=C/C=C/C(O[C@@H]2O[C@H](C)[C@@H](O)[C@H](N)[C@@H]2O)CC2OC(O)(CC(O)CC3OC3/C=C/C(=O)O1)CC(O)C2C(=O)O (some centres not stated) | 2.95
CC(=O)OCC(=O)[C@@]1(OC(C)=O)[C@@H](C)CC2C3C[C@H](F)C4=CC(=O)C=C[C@]4(C)[C@@]3(F)[C@@H](O)C[C@@]21C (some centres not stated) | 4.21
CC(C)c1c(C(=O)c2ccccc2)c(-c2ccccc2)c(-c2ccc(F)cc2)n1CC[C@@H](O)C[C@@H](O)CC(=O)O | 3.4
CCC(C)C(=O)O[C@H]1C[C@H](O)C=C2C=C[C@H](C)[C@H](CC[C@@H](O)C[C@@H](O)CC(=O)O)C21 (some centres not stated) | 5.53
C#C[C@]1(OC(C)=O)CCC2C3CCC4=C/C(=N/O)CCC4C3CC[C@@]21CC (some centres not stated) | 2.93
CC(=O)O[C@]1(C(C)=O)CCC2C3C=C(Cl)C4=CC(=O)CC[C@]4(C)C3CC[C@@]21C (some centres not stated) | 1.11
N[C@H](Cc1cc(I)c(Oc2ccc(O)c(I)c2)c(I)c1)C(=O)O | 1.64
COCC1=C(C(=O)OC(C)OC(=O)OC(C)C)N2C(=O)[C@@H](NC(=O)/C(=N/OC)c3csc(N)n3)[C@H]2SC1 (some centres not stated) | 3.66
CCCCCCCCCCC[C@@H](C[C@H]1OC(=O)[C@H]1CCCCCC)OC(=O)[C@@H](CC(C)C)NC=O | 2
Cc1c2oc3c(C)ccc(C(=O)OC(C)C4NC(=O)C(C(C)C)N(C)C(=O)CN(C)C(=O)C5CCCN5C(=O)C(C(C)C)NC4=O)c3nc-2c(C(=O)OC(C)C2NC(=O)C(C(C)C)N(C)C(=O)CN(C)C(=O)C3CCCN3C(=O)C(C(C)C)NC2=O)c(N)c1=O (configuration not stated) (I: cyclo([Sar][NMeV]TVP) / II: cyclo([Sar][NMeV]TVP); linker I:3-II:3 via Actinocin(9to1); configuration not given here) | 1.67
OC[C@H]1OC([S-])[C@H](O)[C@@H](O)[C@@H]1O.[Au+] (some centres not stated) | 2.52
NC(Cc1c[nH]c2ccccc12)C(=O)O (configuration not stated) | 2.24
